In PubChem BioAssay AID2314 (National Center for Advancing Translational Sciences (NCATS), 2010) one finds max response data, which are given here for 91 compounds.

SMILES strings stand for the structures. Where “and” joins values, the source holds several entries; their conditions need not be identical. Equal entries are not always repeated. About 37,000 (12%) of roughly 300,000 compounds were called active. The sample as a whole holds a higher share of actives than the screen did. Unmarked numbers belong to inactive results. Rule as the data show it: active = max response mostly above about 13% (no sharp cut-off); inactive = mostly below about 14%.

The nature of the assay: Cycloheximide Counterscreen for Small Molecule Inhibitors of Shiga Toxin. Also: read at 38.3 µM for the half of the compounds with a filed dose; 0% is about no effect. Conditions: cell reporter, cycloheximide protein synthesis inhibition counterscreen; active compounds read high. (In general: A counterscreen serves to expose hits that act by an unwanted route or on another target.)
Consider `COc1ccc(SCCN2CCN(CC(C)C)CCC2=O)cc1`, for which the max response is 4.3% and 7.92%.

Turning to `O=C(/C=C\c1ccc2c(c1)OCO2)NC1(C(=O)Nc2ccc3c(c2)OCCO3)CCCCC1`, the max response is -4.38%.

On to `Cc1ccccc1-c1nnn(CC(=O)c2ccc(S(=O)(=O)N3CCCC3)cc2)n1`, for which the max response is 0.345%.

Regarding `CCOc1ccccc1OCCCNCc1ccccc1`, the max response was -2.14%.

As for `COc1ccc(C2NC(=O)C(=O)/C2=C(\O)c2ccc(Cl)cc2)cc1OC` (stereo unspecified), the max response was -4.04%.

Take `COC(=O)c1ccc(NC(=S)NN2CCOCC2)cc1`: the max response is 20.6% (active).

In the case of `CCOc1cccc(NC(=O)CC#N)c1`, the max response was -0.681%.

For the compound `Cc1ccc(NC(=O)Cn2nc(C)c3ccccc3c2=O)c(C)c1`, the max response was -1.38%.

For `O=C1Cc2ccccc2Sc2ccc(Cl)cc21`, the max response is 7.71%.

Consider `Fc1ccc(CNc2nc3ccccc3n3nnnc23)cc1`, for which the max response is 13.3% (active).

`O=C1C(C=NCC2CCCO2)=C(O)c2ccccc21` (stereo unspecified): the max response is 32.1% (active).

In the case of `CCc1nc2nc(C)c(NS(=O)(=O)c3ccc4c(c3)CCCC4)c(=O)n2[nH]1`, the max response was 1.61%.

Take `CS(=O)(=O)c1ccc2nc(NC(=O)c3ccc(N4CCCC4=O)cc3)sc2c1`: the max response is -2.38%.

For `CCc1ccc(C(=O)NN=C2CCCCCC2)s1`, the max response is 33% (active).

`Cc1cccc(NC(=O)COC(=O)CCc2ccccc2)c1C`: the max response is -2.64%.

In the case of `CSCC[C@H](NC(=O)OC(C)(C)C)C(=O)N/N=C/c1cc2ccc(C)cc2nc1Cl`, the max response is -2.35%.

In the case of `CS(=O)(=O)N1CCc2nc(-c3ccccc3)sc2C1`, the max response is 47.1% (active).

Consider `CS(=O)(=O)c1ccccc1C(=O)Nc1ccc2sccc2c1`, for which the max response was 1.56%.

On to `O=C(Nc1ccccc1N1CCCCC1)c1ccc2nccnc2c1`, for which the max response is -1.32%.

In the case of `Cc1c(Cl)c([N+](=O)[O-])nn1Cc1ccc(C(=O)N/N=C\c2cc(Cl)ccc2O)o1`, the max response is 9.36%.

Turning to `Brc1ccc(CSc2ccc(-c3ccco3)nn2)cc1`, the max response was 28.4% (active).

With `CCS(=O)(=O)N1CCC(N2CCN(c3ccccc3)CC2)CC1`, the max response was -2.51%.

In the case of `COc1ccc(-c2nc3cnccn3c2NC(C)(C)CC(C)(C)C)cc1O`, the max response is -1.64%.

With `CCOC(=O)C1=C(CSc2nnnn2C)N(C)C(=O)NC1c1ccccc1` (stereo unspecified), the max response is -4.86%.

For the compound `CCSc1nnc(NC(=O)Cc2ccccc2OC)s1`, the max response is 7.43%.

For the compound `O=c1oc2ccccc2c(NC2CCCCC2)c1NS(=O)(=O)c1ccc(Cl)cc1`, the max response was -6.15%.

Consider `CC(CCn1cccn1)NC(=O)CCc1nnc(CCc2ccccc2)o1` (stereo unspecified), for which the max response was 5.1%.

As for `CC(=O)N1c2ccc(S(=O)(=O)N3CCC(C(=O)NC4CCCCC4C)CC3)cc2CC1C` (stereo unspecified), the max response was 4.46%.

In the case of `CC(C)=C1SC(N2CCN(c3ccc(C)c(Cl)c3)CC2)=NC1=O`, the max response is -1.62%.

`CCOc1ccc(-n2c(N)c(C(=O)NCC3CCCO3)sc2=S)cc1` (stereo unspecified): the max response was -1.47%.

In the case of `COCC(=O)N1CCCC(C(=O)c2ccc(C(F)(F)F)cc2)C1` (stereo unspecified), the max response is 2.21%.

Take `Cc1ccc(S(=O)(=O)N(C)CC(=O)NC2CCCC2)cc1`: the max response was -2.07%.

As to `Cc1cccc(C)c1NC(=O)CN1C(=O)C(C)Oc2ccccc21` (stereo unspecified), the max response was 1.84%.

Turning to `N#Cc1cccc(CN2CCC(=O)N(CCO)CC2)c1`, the max response was -1.61%.

Take `COc1ccc2oc(=O)cc(CN3CCOCC3)c2c1`: the max response was -3.2%.

On to `CC1(C)CC(CCC(=O)Nc2ccccc2Cl)C(=O)O1` (stereo unspecified), for which the max response was 5.32%.

With `CC1CCN(S(=O)(=O)c2nnc(NC(=O)COc3ccccc3F)s2)CC1`, the max response was -2.77%.

Take `COc1ccc(-c2oc3ncnc(NCCCO)c3c2-c2ccc(OC)cc2)cc1`: the max response was -2.49%.

Take `CCOc1ccc(NC(=O)c2ccc(NC(=O)C3CCCO3)cc2)cc1` (stereo unspecified): the max response is 14.7%.

As to `Cc1cc(C)cc(C(=O)OCC(=O)NCCNC(=O)COC(=O)c2cc(C)cc(C)c2)c1`, the max response was 19%.

`Cc1cc(NC(=O)CSc2nc3c(cc2C#N)CCCCC3)no1`: the max response was 14.6% (active).

In the case of `O=C(NCc1ccccc1)C1CCN(C(=O)Cc2ccccc2)CC1`, the max response is -1.63%.

`O=S(=O)(/C=C/c1ccccc1)N1CCNCC1`: the max response was 0.861%.

For `COC1=C/C(=C/c2c(N)n3nc(CC(=O)N4CCOCC4)sc3nc2=O)C=CC1=O`, the max response is 21.2%.

Take `CSc1nnc(CNC(=O)c2ccccc2)n1-c1ccc(F)cc1`: the max response was -2.44%.

As for `Cc1nc2ccc(NC(=O)N3CCC(c4ccccc4)C3)cc2nc1C` (stereo unspecified), the max response was -1.48%.

For `FC(F)(F)c1cccc(NC(=S)Nc2cccc(Cl)c2)c1`, the max response was -2.33%.

With `O=C(Nc1nnc(-c2ccccc2F)s1)c1ccccc1F`, the max response is 17.9% (active).

Consider `Cc1ccc(-n2nc3c(c2NC(=O)c2ccc4c(c2)OCO4)CSC3)c(C)c1`, for which the max response was -1.7%.

Turning to `Cc1nn(-c2ccc([N+](=O)[O-])cc2)c(N)c1-c1ccccc1`, the max response is 38.2% (active).

On to `COC(=O)c1c(NC(=O)COc2ccc(Cl)cc2Cl)sc2c1CC(C)(C)NC2(C)C`, for which the max response was 0.749%.

Take `O=C(CSC1=Nc2ccccc2C2=NC(CC(=O)NCc3ccco3)C(=O)N12)NCc1ccco1` (stereo unspecified): the max response is 6.84%.

Turning to `CCOC(=O)C1CCN(C(=O)Nc2ccc(Cl)cc2)CC1`, the max response is 12.6%.

For `Cc1nn(C(=O)c2ccoc2C)c(N)c1-c1ccccc1`, the max response was 53.9% (active).

For `CC(C)(C)OC(=O)NC(Cc1ccccc1)C(=O)NC(CSC1CCCCO1)C(=O)NN` (stereo unspecified), the max response is -1.92%.

On to `O=C(CSc1nc2ccccc2o1)N1CCN(c2ccccc2)CC1`, for which the max response was -3.14%.

As for `COc1ccccc1/C=N/N1CCN(Cc2ccccc2Cl)CC1`, the max response is 1.31%.

As to `COCCn1c(SCC(=O)Nc2cc(Cl)ccc2OC)nc2c(c1=O)SC(C)C2` (stereo unspecified), the max response is -1.62%.

Take `CCOC(=O)/C(=N\Nc1cc(Cl)ccc1Cl)N1CCN(C)CC1`: the max response was -1.84%.

For the compound `O=C(CN1CCN(c2ccc(F)cc2)CC1)Nc1cccc(C(F)(F)F)c1`, the max response is 11.8%.

Consider `O=C(c1ccco1)N1CCN=C1SCc1cccc(Cl)c1`, for which the max response is -6.49%.

Take `O=c1c2ccccc2nc(-c2ccco2)n1-c1ccc(Br)cn1`: the max response was -3.55%.

In the case of `CC1CCN(C(=O)/C(=C\c2ccccc2)NC(=O)c2ccccc2)CC1`, the max response is -1.41%.

`Cc1ccc(NC(=O)c2cc3ccccc3o2)cc1`: the max response is 43.9% (active).

Consider `CCOC(=O)c1ccc(NC(=O)c2cc(=O)[nH]c3ccccc23)cc1`, for which the max response is -2%.

Turning to `COc1ccc(CCC(C)N2CCc3ccccc3C2)cc1` (stereo unspecified), the max response was 1.02%.

In the case of `COc1ccccc1NC(=O)/C=C/C(=O)O`, the max response is -1.17%.

Turning to `N#Cc1ccc(CSc2nnc(-c3ccccn3)n2-c2ccc(Cl)cc2)cc1`, the max response was -3.26%.

`COc1ccc(OC)c(C(C)NC(=S)Nc2ccc(S(=O)(=O)Nc3ncccn3)cc2)c1` (stereo unspecified): the max response is -0.745%.

For `Cc1ccc(Cl)cc1NC(=O)COC(=O)CC(C)(C)C`, the max response is -0.256%.

Turning to `O=C(COC(=O)c1ccc(Cl)nc1)NCc1cccs1`, the max response was -2.61%.

Consider `CS(=O)(=O)N(CC(=O)N1CCCCCC1)c1cccc(Cl)c1Cl`, for which the max response was -2.66%.

As to `Cc1cc(O)c(NC(=O)c2ccc(C)c([N+](=O)[O-])c2)cc1C`, the max response is 40.4% (active).

As for `COc1cc(C)cc(CN2CCC(Cc3ccccc3)CC2)c1O`, the max response was -8.91%.

Take `N#Cc1ccc(N2Cc3ccccc3/C2=N/C(=O)Nc2ccc(Cl)cc2)cc1`: the max response is 15%.

For `Cc1ccc(S(=O)(=O)CC(=O)NC(C)c2ccccc2)cc1` (stereo unspecified), the max response is -0.898%.

Take `Cc1ccc(C(=O)CNc2ccc(F)cc2)cc1`: the max response is 13.3% (active).

Consider `COc1ccc(N2C(=O)CC(Sc3n[nH]c(-c4ccc(C)cc4)n3)C2=O)cc1` (stereo unspecified), for which the max response is -1.55%.

On to `O=C(c1ccc(Cn2cc([N+](=O)[O-])cn2)o1)N1CCCC1`, for which the max response is -2.92%.

For the compound `C=CCNc1nc(N)c([N+](=O)[O-])c(NC2CCCCC2)n1`, the max response is -4.11%.

As to `COc1cc(CN2CCCC(C(=O)c3ccc(SC)cc3)C2)cc(Cl)c1O` (stereo unspecified), the max response was 4.43%.

As to `O=C1CC(Sc2ncn[nH]2)C(=O)N1c1ccccc1` (stereo unspecified), the max response is -3.41%.

Regarding `COc1cccc(OCc2cc(/C=N/NC(=O)c3nc(Cl)c(Cl)c(N)c3Cl)ccc2OC)c1`, the max response was -1.62%.

For the compound `COc1ccc(-c2noc(CSc3ccc(C)cc3)n2)cc1`, the max response is 10.3%.

In the case of `CCN(CC)CCN(C(=O)c1ccc(S(=O)(=O)N2CCOCC2)cc1)c1nc2cc3c(cc2s1)OCCO3`, the max response is 13.6% (active).

Turning to `COc1ccccc1N(CC(=O)NC1CCCC1)C(=O)C1(C)CC(=O)N=C2C=CC(C)=CN21` (stereo unspecified), the max response was -3.56%.

As to `CCN(CC)C(=O)C(=O)Nc1cccc(Br)c1`, the max response is 36.1% (active).

Regarding `CCOC(=O)CSc1nnc(NC(=O)c2cccc(S(=O)(=O)N3CCCC3)c2)s1`, the max response was -1.74%.

Regarding `O=c1oc(-c2ccco2)nc2sc3c(c12)CCCCC3`, the max response was 15% (active).

As for `N=C1C(c2nc3ccccc3[nH]2)=C(O)CN1NC(=O)c1c[nH]c2ccccc12`, the max response was 6.82%.

Regarding `CN1C(CC(=O)Nc2ccc(Br)cc2)c2ccccc2CC1(C)C` (stereo unspecified), the max response was 7.55%.
